The AC50 is the midpoint of the concentration-response curve, whichever way the signal moves.

The record followed here is PubChem BioAssay (EPA / NIEHS).

Inconclusive results are not listed. Activity calls are given as the source filed them. How the source made its calls, unless noted: active means hit-call score of the fitted dose curve at least 0.9, where 1 is the maximum; inactive means score below 0.9.

Assay [1] addresses Paired box protein Pax-6 (Homo sapiens) (UniProt P26367). As to the kind of experiment: ATG_Pax6_CIS: Attagene CIS-FACTORIAL HepG2 Assay for human Paired Box 6 (PAX6) (AID 2282956). To be noted: HepG2 CIS-FACTORIAL PAX6 reporter transcription, RNA readout; actives raise or lower the signal. An outline of the steps: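 DMSO-referenced bidirectional fits of reporter mRNA fluorescence; HepG2 with transient cis-promoter MRTUs, 24 h post-dose, RT-PCR plus capillary electrophoresis detection.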

Assay [2] is described as follows: ATG_PXRE_CIS: Attagene CIS-FACTORIAL HepG2 Assay for human Pregnane X Receptor Element (PXRE) (AID 2282957). Particulars: HepG2 Attagene CIS-FACTORIAL PXRE reporter, mRNA; actives raise or lower the signal. In short, it runs like this: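 Bidirectional activity, baselined to DMSO, derived from reporter mRNA fluorescence (RT-PCR plus capillary electrophoresis) in HepG2 cells bearing cis-promoter reporter units, 24 h exposure.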

Assay [3] is described as follows: ATG_PPRE_CIS: Attagene CIS-FACTORIAL HepG2 Assay for human Peroxisome Proliferator-activated Response Element (PPRE) (AID 2282958). To be noted: HepG2 PPRE cis-element reporter, Attagene transcription factor profiling; actives raise or lower the signal. An outline of the steps: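 Read-out: fluorescent reporter mRNA fragments resolved by capillary electrophoresis after RT-PCR. HepG2 cells carried transiently transfected PPRE-driven cis reporter constructs and were dosed for 24 h; gain or loss of signal fitted relative to DMSO.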

Assay [4] in a line: ATG_RORE_CIS: Attagene CIS-FACTORIAL HepG2 Assay for human RAR-related Orphan Receptor Element (RORE) (AID 2282959). Particulars: HepG2 Attagene cis-factorial RORE reporter, mRNA; actives raise or lower the signal. An outline of the steps: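 Readout: fluorescent reporter mRNA by RT-PCR plus capillary electrophoresis, 24 h after dosing transfected HepG2 cells. Endogenous transcription factor activity on a cis promoter element is measured. Gain or loss of signal fitted against DMSO.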

The nature of assay [5]: ATG_Sox_CIS: Attagene CIS-FACTORIAL HepG2 Assay for human SRY-box transcription factor (SOX) (AID 2282960). Particulars: HepG2 Attagene cis-factorial SOX reporter, mRNA; actives raise or lower the signal. An outline of the steps:
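Read-out: fluorescent RT-PCR products of SOX1-linked reporter transcripts resolved by capillary electrophoresis, fitted bidirectionally against DMSO. Transiently transfected HepG2 cells, 24 h after chemical exposure, endogenous transcription factor activity.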

For assay [6], the target named is Transcription factor Sp1 (Homo sapiens) (UniProt P08047). As to the kind of experiment: ATG_Sp1_CIS: Attagene CIS-FACTORIAL HepG2 Assay for human Specificity Protein 1 (Sp1) (AID 2282961). Particulars: HepG2 Sp1 cis-reporter transcription, actives raise or lower the signal. An outline of the steps: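 Read-out: fluorescence of 6-FAM-labeled, HpaI-digested RT-PCR products separated by capillary electrophoresis. HepG2 cells carried transfected cis-element reporter units and were exposed to chemicals for 24 h; gain or loss of signal fitted relative to DMSO.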
Chain of Transcription factor Sp1 (Homo sapiens) (P08047 whole entry, looked up): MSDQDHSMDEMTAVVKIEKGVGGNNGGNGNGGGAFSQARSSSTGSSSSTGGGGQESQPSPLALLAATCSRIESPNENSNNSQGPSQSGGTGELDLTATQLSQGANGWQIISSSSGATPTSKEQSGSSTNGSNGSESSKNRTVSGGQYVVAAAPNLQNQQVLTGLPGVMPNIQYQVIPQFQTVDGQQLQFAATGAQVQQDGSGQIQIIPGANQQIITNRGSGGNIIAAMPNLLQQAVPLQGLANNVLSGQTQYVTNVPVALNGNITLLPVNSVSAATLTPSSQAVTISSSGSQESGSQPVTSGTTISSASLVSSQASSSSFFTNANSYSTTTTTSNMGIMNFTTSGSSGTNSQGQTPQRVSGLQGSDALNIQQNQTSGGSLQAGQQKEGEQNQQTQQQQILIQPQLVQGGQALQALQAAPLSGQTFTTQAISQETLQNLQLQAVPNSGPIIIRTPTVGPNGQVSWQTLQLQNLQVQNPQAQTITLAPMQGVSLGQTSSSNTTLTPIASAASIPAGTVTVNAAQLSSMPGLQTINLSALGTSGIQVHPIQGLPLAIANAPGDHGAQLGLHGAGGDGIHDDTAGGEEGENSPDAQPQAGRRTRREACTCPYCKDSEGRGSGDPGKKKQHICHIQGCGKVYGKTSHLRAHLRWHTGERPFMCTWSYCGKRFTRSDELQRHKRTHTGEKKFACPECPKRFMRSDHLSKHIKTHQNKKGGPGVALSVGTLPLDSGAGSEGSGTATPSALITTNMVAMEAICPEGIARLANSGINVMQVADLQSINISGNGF

Assay [7] is described as follows: ATG_SREBP_CIS: Attagene CIS-FACTORIAL HepG2 Assay for human Sterol Regulatory Element Binding (SREBP) (AID 2282962). To be noted: HepG2 Attagene cis-factorial SREBP reporter, mRNA; actives raise or lower the signal. In short, it runs like this: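 In this cis-format assay, HepG2 liver cells express reporters controlled by promoter elements responsive to native transcription factors. Exposure lasts 24 h; reporter mRNA fluorescence from capillary electrophoresis gives the signal, fitted bidirectionally against DMSO.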

Assay [8] has as its target Signal transducer and activator of transcription 3 (Homo sapiens) (UniProt P40763). As to the kind of experiment: ATG_STAT3_CIS: Attagene CIS-FACTORIAL HepG2 Assay for human Signal Transducer and Activator of Transcription 3 (STAT3) (AID 2282963). Particulars: HepG2, Attagene cis-factorial STAT3 reporter transcription; actives raise or lower the signal. In short, it runs like this:
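HepG2, MRTU-transfected, 24 h dosing. RNA → RT → PCR → FAM label → HpaI → CE. Bidirectional fit vs DMSO.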

A short description of assay [9]: ATG_TCF_b_cat_CIS: Attagene CIS-FACTORIAL HepG2 Assay for human T-Cell-Factor with beta-catenin (TCF/b-cat) (AID 2282965). Particulars: HepG2 TCF/beta-catenin cis-reporter transcription, actives raise or lower the signal. In short, it runs like this: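 HepG2 cells transiently transfected with multiple cis-promoter-regulated reporter transcription units, so endogenous transcription factor activity is measured. Reporter mRNA read 24 hours after dosing by RT-PCR, fluorescent labelling and capillary electrophoresis; bidirectional fitting against DMSO.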

Assay [10] in a line: ATG_TAL_CIS: Attagene CIS-FACTORIAL HepG2 Assay for human TAL Basal Promoter (AID 2282966).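 Further: background control endpoint measuring basal TAL promoter reporter mRNA not a specific factor.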 Particulars: HepG2 Attagene cis-factorial TAL promoter reporter; actives raise or lower the signal. In short, it runs like this:
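Human hepatoma HepG2 cells, transfected with promoter-regulated reporter units, were treated 24 h. Reporter transcript levels, measured through RT-PCR and capillary electrophoresis, were fitted for gain or loss relative to DMSO.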

The nature of assay [11]: ATG_TGFb_CIS: Attagene CIS-FACTORIAL HepG2 Assay for human Transforming Growth Factor (TGF) (AID 2282967). To be noted: HepG2 Attagene CIS TGFb reporter, mRNA transcription; actives raise or lower the signal. In short, it runs like this:
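HepG2 cells transiently transfected with cis-promoter-driven multiplexed reporter units; 24 h compound exposure. Reporter mRNA measured by RT-PCR, 6-FAM labeling, HpaI digestion and capillary electrophoresis; bidirectional fit versus DMSO baseline.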

The nature of assay [12]: ATG_VDRE_CIS: Attagene CIS-FACTORIAL HepG2 Assay for human Vitamin D Receptor Element (VDRE) (AID 2282968). Particulars: HepG2 VDRE cis-reporter transcription, actives raise or lower the signal. An outline of the steps: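 Steps: transfect HepG2 with multiple reporter transcription units; dose chemicals 24 h; isolate RNA; RT-PCR; label with 6-FAM primer extension; HpaI digest; capillary electrophoresis. Curves fitted both directions against DMSO.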

Assay [13] addresses Nuclear receptor subfamily 1 group I member 3 (Homo sapiens) (UniProt Q14994). Put plainly: ATG_CAR_TRANS: Attagene TRANS-FACTORIAL HepG2 Assay for human Constitutive Androstane Receptor (CAR) (AID 2282969; active means hit-call score of the fitted dose curve at least 0.9, where 1 is the maximum;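 further: activators raise reporter mRNA above DMSO so AC50 marks induction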). To be noted: HepG2 Attagene TRANS-FACTORIAL CAR reporter. An outline of the steps:
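Steps: transient transfection of HepG2 with multiple GAL4-UAS reporter units; 24 h compound incubation; RNA isolation, RT-PCR, 6-FAM primer extension, HpaI digest; capillary electrophoresis. Gain-of-signal relative to DMSO negative control.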

The target of assay [14] is Estrogen receptor (Homo sapiens) (UniProt P03372). As to the kind of experiment: ATG_ERa_TRANS: Attagene TRANS-FACTORIAL HepG2 Assay for human Estrogen Receptor alpha (ERa) (AID 2282970; active means hit-call score of the fitted dose curve at least 0.9, where 1 is the maximum). Particulars: HepG2 Attagene TRANS ERa GAL4 reporter, mRNA. An outline of the steps:
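Signal derives from fluorescence of labelled reporter PCR fragments separated by capillary electrophoresis. HepG2 cells transiently carrying multiple GAL4-UAS reporter units were treated 24 hours, and induction above DMSO baseline was fitted as activity.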

Assay [15] addresses X-box-binding protein 1 (Homo sapiens) (UniProt P17861). As to the kind of experiment: ATG_Xbp1_CIS: Attagene CIS-FACTORIAL HepG2 Assay for human X-box Binding Protein 1 (XBP1) (AID 2282972). Particulars: HepG2 XBP1 cis-element reporter, Attagene multiplex; actives raise or lower the signal. In short, it runs like this: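 Changes in reporter transcript abundance, read by RT-PCR and capillary electrophoresis, reflect endogenous transcription factor activity. Transfected HepG2 cells received compound for 24 hours; DMSO defined baseline for bidirectional analysis.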

Assay [16] is described as follows: ATG_GAL4_TRANS: Attagene TRANS-FACTORIAL HepG2 Assay for GAL4 (Internal Marker) (AID 2282976; active means hit-call score of the fitted dose curve at least 0.9, where 1 is the maximum). Particulars: HepG2 Attagene TRANS GAL4 internal marker reporter. An outline of the steps: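 Liver HepG2 line bearing multiplexed GAL4-UAS reporter constructs; 24 h chemical treatment. Transcripts were quantified as fluorescent fragments on capillary electrophoresis after RT-PCR and HpaI cut, with activity fitted upward from DMSO.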

Assay [17] is described as follows: ATG_TA_CIS: Attagene CIS-FACTORIAL HepG2 Assay for human TA Basal Promoter (AID 2282964). Particulars: HepG2 Attagene CIS-factorial TA basal promoter reporter; actives raise or lower the signal. An outline of the steps:
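HepG2 cells transiently transfected with multiplexed cis-promoter reporter units, dosed 24 h. Reporter mRNA measured by RT-PCR, 6-FAM labelling, HpaI digestion and capillary electrophoresis; bidirectional fit versus DMSO baseline, serving as background control.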

Assay [18] deals with Steroid hormone receptor ERR1 (Homo sapiens) (UniProt P11474). As to the kind of experiment: ATG_ERRa_TRANS: Attagene TRANS-FACTORIAL HepG2 Assay for human Estrogen-Related Receptor alpha (ERRa) (AID 2282971; active means hit-call score of the fitted dose curve at least 0.9, where 1 is the maximum). To be noted: HepG2 Attagene TRANS reporter, ERRa transactivation. In short, it runs like this:
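Signal gain relative to DMSO for an ERRa-Gal4 chimeric receptor, read as reporter mRNA by RT-PCR/capillary electrophoresis. Human HepG2 liver cells, transient multiplex reporter transfection, 24 h chemical exposure.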

Assay [19] can be described thus: ATG_M_19_TRANS: Attagene TRANS-FACTORIAL HepG2 Assay for M19 Transcription Factor (Internal Marker) (AID 2282974; active means hit-call score of the fitted dose curve at least 0.9, where 1 is the maximum). Particulars: HepG2 Attagene TRANS-FACTORIAL M19 internal marker reporter. An outline of the steps:
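24 h chemical exposure of transiently transfected HepG2 (MRTU library). RNA → oligo(dT) RT → PCR → 6-FAM labelling → HpaI cut → CE fluorescence. Positive-direction fit vs DMSO baseline; background internal-marker readout.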

For assay [20], the target named is Estrogen-related receptor gamma (Homo sapiens) (UniProt P62508). Put plainly: ATG_ERRg_TRANS: Attagene TRANS-FACTORIAL HepG2 Assay for human Estrogen-Related Receptor gamma (ERRg) (AID 2282977; active means hit-call score of the fitted dose curve at least 0.9, where 1 is the maximum;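 further: hits increase reporter signal over DMSO so potencies reflect activators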). To be noted: HepG2 Attagene TRANS reporter, ERRg transactivation. An outline of the steps: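 Exogenous NR-Gal4 chimera activity measured as reporter transcript induction after 24 h in transiently transfected HepG2 cells. RNA reverse-transcribed, PCR-amplified, 6-FAM-labelled and resolved by capillary electrophoresis; increase over DMSO baseline.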
Chain of Estrogen-related receptor gamma (Homo sapiens) (P62508 whole entry, looked up, the tested form may be a part): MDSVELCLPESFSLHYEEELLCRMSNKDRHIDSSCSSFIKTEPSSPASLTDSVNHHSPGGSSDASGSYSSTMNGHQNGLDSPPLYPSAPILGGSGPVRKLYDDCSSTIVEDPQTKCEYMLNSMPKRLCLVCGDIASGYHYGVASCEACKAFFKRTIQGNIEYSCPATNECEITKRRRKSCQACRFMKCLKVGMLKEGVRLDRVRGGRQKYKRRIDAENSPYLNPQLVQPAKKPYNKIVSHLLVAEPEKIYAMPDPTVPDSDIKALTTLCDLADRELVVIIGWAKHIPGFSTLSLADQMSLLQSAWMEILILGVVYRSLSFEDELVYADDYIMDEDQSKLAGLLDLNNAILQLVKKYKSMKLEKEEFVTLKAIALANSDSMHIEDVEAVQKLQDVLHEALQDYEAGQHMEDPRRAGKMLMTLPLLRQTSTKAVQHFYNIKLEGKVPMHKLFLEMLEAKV

Chain of Estrogen receptor (Homo sapiens) (P03372 whole entry, looked up, the tested form may be a part): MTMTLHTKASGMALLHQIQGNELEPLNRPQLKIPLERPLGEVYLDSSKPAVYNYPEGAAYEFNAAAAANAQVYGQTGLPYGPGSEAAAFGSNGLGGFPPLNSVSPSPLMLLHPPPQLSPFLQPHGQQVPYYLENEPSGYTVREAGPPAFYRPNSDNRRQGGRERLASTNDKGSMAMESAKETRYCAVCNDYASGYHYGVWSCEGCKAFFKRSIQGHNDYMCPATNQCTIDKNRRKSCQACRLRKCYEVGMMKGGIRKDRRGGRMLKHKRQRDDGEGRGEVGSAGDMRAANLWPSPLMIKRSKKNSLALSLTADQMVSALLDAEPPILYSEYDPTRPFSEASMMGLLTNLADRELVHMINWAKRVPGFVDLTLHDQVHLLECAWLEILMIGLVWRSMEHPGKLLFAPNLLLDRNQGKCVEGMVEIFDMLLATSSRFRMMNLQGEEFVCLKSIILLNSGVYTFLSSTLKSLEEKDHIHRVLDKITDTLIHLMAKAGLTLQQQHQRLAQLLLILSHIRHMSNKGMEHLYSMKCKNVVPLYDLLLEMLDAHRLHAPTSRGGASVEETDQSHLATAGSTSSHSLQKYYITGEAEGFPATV
Chain of Signal transducer and activator of transcription 3 (Homo sapiens) (P40763 whole entry, looked up): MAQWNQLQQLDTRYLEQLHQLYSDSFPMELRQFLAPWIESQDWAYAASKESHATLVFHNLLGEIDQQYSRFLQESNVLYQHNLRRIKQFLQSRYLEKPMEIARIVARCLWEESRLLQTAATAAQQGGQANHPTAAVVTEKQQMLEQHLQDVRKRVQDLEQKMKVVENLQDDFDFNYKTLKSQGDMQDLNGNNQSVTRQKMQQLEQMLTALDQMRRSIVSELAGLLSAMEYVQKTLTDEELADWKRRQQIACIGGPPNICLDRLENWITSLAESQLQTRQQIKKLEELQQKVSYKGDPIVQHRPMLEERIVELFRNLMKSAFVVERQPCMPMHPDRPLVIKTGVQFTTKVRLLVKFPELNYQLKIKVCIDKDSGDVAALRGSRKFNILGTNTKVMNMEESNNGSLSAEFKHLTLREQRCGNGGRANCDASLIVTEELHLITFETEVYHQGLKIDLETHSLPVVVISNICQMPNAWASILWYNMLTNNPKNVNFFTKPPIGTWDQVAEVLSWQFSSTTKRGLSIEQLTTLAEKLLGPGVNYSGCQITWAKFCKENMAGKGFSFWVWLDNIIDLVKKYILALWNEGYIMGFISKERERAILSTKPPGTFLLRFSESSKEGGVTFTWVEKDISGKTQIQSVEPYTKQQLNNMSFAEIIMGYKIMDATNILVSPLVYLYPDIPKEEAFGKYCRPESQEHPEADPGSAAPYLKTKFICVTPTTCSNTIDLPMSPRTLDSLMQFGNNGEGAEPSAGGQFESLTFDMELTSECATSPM
Chain of Paired box protein Pax-6 (Homo sapiens) (P26367 whole entry, looked up): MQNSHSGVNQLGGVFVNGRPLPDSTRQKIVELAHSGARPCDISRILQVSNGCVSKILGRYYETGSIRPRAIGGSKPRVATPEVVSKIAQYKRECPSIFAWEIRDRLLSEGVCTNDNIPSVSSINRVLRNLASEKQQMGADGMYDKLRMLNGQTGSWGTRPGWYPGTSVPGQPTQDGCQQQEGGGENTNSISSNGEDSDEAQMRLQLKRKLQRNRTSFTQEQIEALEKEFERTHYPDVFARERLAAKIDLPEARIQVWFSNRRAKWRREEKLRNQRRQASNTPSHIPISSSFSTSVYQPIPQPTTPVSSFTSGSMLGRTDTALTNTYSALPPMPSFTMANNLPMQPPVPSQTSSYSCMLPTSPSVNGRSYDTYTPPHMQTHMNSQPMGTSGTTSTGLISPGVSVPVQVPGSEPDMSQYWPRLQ
Chain of X-box-binding protein 1 (Homo sapiens) (P17861 whole entry, looked up): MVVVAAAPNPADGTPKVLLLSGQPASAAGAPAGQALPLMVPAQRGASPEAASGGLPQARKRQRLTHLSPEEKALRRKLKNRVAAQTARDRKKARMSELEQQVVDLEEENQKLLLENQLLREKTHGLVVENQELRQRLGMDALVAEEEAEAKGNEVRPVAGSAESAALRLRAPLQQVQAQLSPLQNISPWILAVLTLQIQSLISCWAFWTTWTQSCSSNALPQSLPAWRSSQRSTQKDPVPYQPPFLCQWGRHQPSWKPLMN
Chain of Steroid hormone receptor ERR1 (Homo sapiens) (P11474 whole entry, looked up, the tested form may be a part): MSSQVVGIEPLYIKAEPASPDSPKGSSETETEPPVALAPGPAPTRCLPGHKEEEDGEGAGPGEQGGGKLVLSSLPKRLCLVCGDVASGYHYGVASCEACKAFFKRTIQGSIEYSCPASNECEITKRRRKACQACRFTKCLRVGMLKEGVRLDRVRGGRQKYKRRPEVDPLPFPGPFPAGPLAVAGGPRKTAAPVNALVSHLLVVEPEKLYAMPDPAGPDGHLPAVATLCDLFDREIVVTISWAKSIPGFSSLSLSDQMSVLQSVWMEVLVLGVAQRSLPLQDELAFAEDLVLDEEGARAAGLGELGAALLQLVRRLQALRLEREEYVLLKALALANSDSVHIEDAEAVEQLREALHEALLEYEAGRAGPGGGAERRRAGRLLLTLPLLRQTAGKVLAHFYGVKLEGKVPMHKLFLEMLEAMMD
Chain of Nuclear receptor subfamily 1 group I member 3 (Homo sapiens) (Q14994 whole entry, looked up, the tested form may be a part): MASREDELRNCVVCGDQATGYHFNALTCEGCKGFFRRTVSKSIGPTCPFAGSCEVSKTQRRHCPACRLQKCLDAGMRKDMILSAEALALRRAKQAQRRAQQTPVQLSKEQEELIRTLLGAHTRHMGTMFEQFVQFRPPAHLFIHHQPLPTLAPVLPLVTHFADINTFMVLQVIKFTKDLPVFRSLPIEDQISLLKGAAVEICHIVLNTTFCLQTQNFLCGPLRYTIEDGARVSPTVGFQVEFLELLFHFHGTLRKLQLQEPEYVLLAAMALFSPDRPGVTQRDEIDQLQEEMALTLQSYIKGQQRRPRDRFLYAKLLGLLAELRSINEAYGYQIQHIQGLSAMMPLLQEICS

Regarding `O=c1c2ccccc2nnn1CCl`, the call in [1], in assay [3], in assay [4], in assay [5], in assay [6] and in assay [7] was inactive. The call in assay [8], in [9], in assay [10], in [11], in assay [12] and in assay [13] was inactive. Besides, the call in assay [14], in assay [15] and in [16] was inactive. The half-maximal activity concentration (AC50) in assay [2] was 7.09 µM (active).
Turning to `CCc1nccnc1C`, the result in assay [1], in assay [2], in assay [3], in [4], in [5] and in assay [6] was inactive. In addition, the outcome in assay [7], in assay [8], in [17], in assay [10], in [11] and in assay [12] was inactive. Also, the outcome in assay [18], in assay [15], in [19], in assay [16] and in assay [20] was inactive.
On to `CC(C)(C)c1ccc(N)cc1`, for which the molecule was classed as inactive in assay [1], in [3], in assay [4], in assay [5], in assay [6] and in assay [7]. Also, the call in assay [8], in assay [17], in [9], in [11], in [13] and in assay [14] was inactive. The call in assay [18], in [15], in assay [19], in [16] and in [20] was inactive. Also, the AC50 in assay [2] is 24.2 µM (active).
As for `O=Nc1ccc(O)cc1`, the result in assay [1], in assay [2], in assay [3], in [4], in [5] and in [6] was inactive. Further, the outcome in [7], in assay [8], in assay [9], in [10], in [11] and in assay [15] was inactive. For the same molecule, the AC50 in assay [14] is 48.5 µM (active).
